IkB signaling = IkB pathway inhibition in ABC-DLBCL cells | ABC-DLBCL IkBa-CBG/CBR dual luciferase ratio, 4 h; response scale: scaled: untreated 0%, proteasome inhibitor 100% | Potency, µM (titrated, usually from 57.1 µM), for the others: top-dose IkBa stabilization activation | actives 0.04% (n = 110,000); active = well fitted curve in the direction sought with a large enough effect in the signal ratio, not every such curve was filed as active; inconclusive = small, poorly fitted or top-dose-only effect, or a change in a side signal; the % refers to the signal ratio;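 note: the direction sought is a rising ratio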
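Curves were fitted separately to fusion (green), unfused (red) and ratio luminescence, then classed by r2, magnitude and activity. Cells: OCI-Ly3, 4 h compound plus doxycycline at 37C; 10 uM MG-132 defined full response.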
p53ts 39C tox = kills p53ts cells at the nonpermissive temperature; H1299-p53A138V viability at 39C, ATP luminescence, 24 h; Potency, µM (doses to about 46.1 µM), for inactives: at the highest dose activity change, negative = cell killing, most hits filed as cytotoxic; actives 1.5% (n = 130,000); note: % is set by controls: 0 for no effect and ±100 for the full control effect; nearly all actives have a fitted effect of over 55% in size
p53ts 32C tox = kills p53ts cells at the permissive temperature. H1299-p53A138V at 32C, ATP luminescence viability, 24 h. Potency, µM (titrated, usually from 46.1 µM), for the others: at the top dose activity change, negative = cytotoxicity, hits mostly cytotoxic. actives 0.93% (n = 130,000). AID 924;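 note: 0% = DMSO and -100% = full killing by reference compound; nearly all actives have a fitted effect of over 55% in size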
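H1299-p53 A138V cells (temperature-sensitive p53) exposed 24 h to up to 46 uM compound at 32C, where p53 is wild-type in conformation. Viability read as ATP luminescence and normalised to DMSO and 100 uM tamoxifen. AC50 fitted with the Hill equation.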
Peg3 imprint = inducers of genomic imprint erasure in mouse ES cells; actives 0.02% (n = 110,000); mouse ES Peg3-LacZ reporter, beta-gal luminescence, 40 h; Potency, µM (top dose mostly 60.7 µM), inactives show at the highest dose activity change, positive = activation, hits mostly activators
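Gelatin-coated wells received 300 freshly trypsinized female ES cells with a Peg3LacZ-Neo reporter on the maternal allele, then incubated 40 hours at 37C. BetaGlo was added for 5 minutes at room temperature before a single luminescence read.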
* hit, by the source's call; [ ] = remark or other dose. Hits are enriched below; roughly 1.8% of the tested compounds scored in any of these assays. Unless noted, calls come from the whole dose curve; as a rule, active = well fitted curve in the direction sought with a large enough effect; inconclusive = small, poorly fitted or top-dose-only effect, or another doubt; inactive = no such curve, though single readings can be large; an effect the other way counts as inactive or inconclusive. Potency is the fitted concentration of half-maximal effect.

`c1cnc(N2CCN(c3ncnc4c3oc3ccccc34)CC2)nc1` gave IkB signaling -3.7%, p53ts 39C tox 5.0%, p53ts 32C tox 3.0% and Peg3 imprint 3.0%.
CCCCn1c(CN2CCOCC2)nc2c1c(=O)n(C)c(=O)n2C was read as IkB signaling inconclusive, p53ts 39C tox 3.98µM*, p53ts 32C tox inconclusive and Peg3 imprint -37.3%.
`COc1ccc(NC(=O)c2cc3nc(-c4ccc(C)c(C)c4)cc(C(F)(F)F)n3n2)cc1` gave IkB signaling 11.9%, p53ts 39C tox 10µM*, p53ts 32C tox -0.9% and Peg3 imprint -7.8%[10.9 µM].
Cc1ccc(S(=O)(=O)NCC(Nc2cccc(Cl)c2)c2ccccc2)cc1 (stereo not drawn) was read as IkB signaling inconclusive, p53ts 39C tox 15.8µM*, p53ts 32C tox inconclusive and Peg3 imprint -16.2%[10.9 µM].
For CCOC(=O)CC(=O)CSc1nc2ccsc2c(=O)n1Cc1ccccc1 the results were IkB signaling 2.0%, p53ts 39C tox -6.8%, p53ts 32C tox 24.8% and Peg3 imprint 1.4%[10.9 µM].
`CCOC(=O)c1[nH]c2ccc(OC)cc2c1NC(=S)N1CCN(c2ccc(F)cc2)CC1` gave p53ts 39C tox -6.9% and p53ts 32C tox -20.4%.
For O=C(NC1CCCCC1)c1ccc(CSc2nc3cccnc3n2Cc2ccccc2F)cc1 the results were p53ts 32C tox -13.6%.
Screening CC1CCN(c2nc(-c3ccc(C(C)(C)C)cc3)nc3ccccc23)CC1 returned IkB signaling -1.3%, p53ts 39C tox 10µM*, p53ts 32C tox 15.8µM* and Peg3 imprint -15.6%[10.9 µM].
Screening Nc1nc(Sc2ccc([N+](=O)[O-])c3nonc23)c2[nH]cnc2n1 returned IkB signaling 3.98µM*, p53ts 39C tox inconclusive, p53ts 32C tox inconclusive and Peg3 imprint -40.7%[10.9 µM].
For CCn1c(=O)n(CC)c2cc(N3CCCC3)c(NC(=O)Nc3cc(C)cc(C)c3)cc21 the results were IkB signaling inconclusive, p53ts 39C tox 12.6µM*, p53ts 32C tox inconclusive and Peg3 imprint 2.6%[10.9 µM].
Cc1nc2c(C(=O)NC(C)c3ccccc3)cnn2c(C)c1Cc1ccccc1 (stereo not drawn) was read as IkB signaling inconclusive, p53ts 39C tox 20µM*, p53ts 32C tox inconclusive and Peg3 imprint -17.0%[10.9 µM].
`Cc1ccc(O)c(N=Nc2ccccc2)n1` gave IkB signaling 1.0%, p53ts 39C tox 12.6µM*, p53ts 32C tox 20µM* and Peg3 imprint -92.1%.
Screening CCOc1ccc(C2=C(C(=O)CC)Sc3nncn3N2C(=O)CC)cc1 returned IkB signaling inconclusive, p53ts 39C tox inconclusive, p53ts 32C tox 11.2µM* and Peg3 imprint 26.2%[10.9 µM].
For O=c1cnc2cnc(OCc3ccccc3)nc2n1CCc1ccccc1 the results were IkB signaling -1.2%[11.4 µM], p53ts 39C tox -2.5% and p53ts 32C tox -0.4%.
For Cc1cccc(NC(=O)CSc2nc3ccc(NC(=O)COc4ccccc4F)cc3s2)c1 the results were IkB signaling -1.6%, p53ts 39C tox 10µM*, p53ts 32C tox inconclusive and Peg3 imprint -14.3%[10.9 µM].
`COc1ccc(CNC(=O)c2cc(-c3ccc(Br)s3)nc3ccccc23)cc1` gave IkB signaling 0.9%, p53ts 39C tox 10µM*, p53ts 32C tox -5.5% and Peg3 imprint 3.5%[10.9 µM].
For c1ccc(-c2noc(COc3ccc4c(c3)OCO4)n2)cc1 the results were IkB signaling -1.1%, p53ts 39C tox 2.5%, p53ts 32C tox -2.7% and Peg3 imprint -0.8%.
Cc1ccc(CSc2nc3cccnc3n2Cc2ccc(C(=O)NC3CCCCC3)cc2)cc1 was read as p53ts 32C tox 11.2µM*.
Screening CCN1CCN(c2cc(C)c3cc(NC(=O)c4cnccn4)ccc3n2)CC1 returned IkB signaling -1.3%, p53ts 39C tox 3.8%, p53ts 32C tox -0.8% and Peg3 imprint 4.1%.
COc1ccc(CNC(=O)c2cc3cc(OC)ccc3oc2=O)cc1 was read as IkB signaling -2.1%, p53ts 39C tox -21.6%, p53ts 32C tox 10.3% and Peg3 imprint 5.1%[10.9 µM].
Screening COc1ccc(CC(=O)Nc2cccc(-c3nnc(-c4cccc(C)c4)o3)c2)cc1OC returned IkB signaling inconclusive, p53ts 39C tox inconclusive, p53ts 32C tox 12.6µM* and Peg3 imprint -46.5%.
For CCn1c(NC(C)=O)nc2ccccc21 the results were p53ts 39C tox 26.0% and p53ts 32C tox 6.0%.
`O=C(c1ccc(CS(=O)c2ccccc2Cl)o1)N1CCN(c2ccccc2F)CC1` (stereo not drawn) gave IkB signaling inconclusive, p53ts 39C tox -21.7%, p53ts 32C tox -4.1% and Peg3 imprint -28.8%[10.9 µM].
`Cc1nc2cc(NC(=O)NCc3ccco3)ccc2n1C` gave IkB signaling 7.9%, p53ts 39C tox -2.9%, p53ts 32C tox -6.9% and Peg3 imprint -26.3%.
Screening Cc1cccc(NC(=O)CSc2nc3c(oc4ccccc43)c(=O)n2C(C)C)c1 returned IkB signaling inconclusive, p53ts 39C tox -7.7%, p53ts 32C tox 21.8% and Peg3 imprint 3.6%[10.9 µM].
For O=C1c2ccccc2-c2cc([N+](=O)[O-])c([N+](=O)[O-])cc21 the results were IkB signaling 3.98µM*, p53ts 39C tox 36.5%[9.22 µM], p53ts 32C tox -21.2%[9.22 µM] and Peg3 imprint -39.7%[10.9 µM].
Screening COc1cccc(CNC(=O)CSc2nnc(C)c3c(C)n(-c4ccccc4)nc23)c1OC returned IkB signaling inconclusive, p53ts 39C tox 25.1µM*, p53ts 32C tox -6.4% and Peg3 imprint 11.5%[10.9 µM].
`COc1ccc(CNc2nc3c(-c4cccc(F)c4)nnn3c3ccccc23)cc1` gave IkB signaling -1.1%, p53ts 39C tox 12.6µM*, p53ts 32C tox inconclusive and Peg3 imprint -8.3%[10.9 µM].
Screening COc1ccc(-c2nc3scc(CCNS(=O)(=O)c4ccc(F)cc4F)n3n2)cc1OC returned IkB signaling -2.7%, p53ts 39C tox 2.5%, p53ts 32C tox -5.6% and Peg3 imprint -4.8%[10.9 µM].
For O=C(Nc1ccc(-c2cn3ccsc3n2)cc1)C1CC1 the results were IkB signaling 0.1%, p53ts 39C tox 5.01µM*, p53ts 32C tox 6.31µM* and Peg3 imprint -38.1%.
For Clc1ccc(-c2nnc(-c3ccc(Br)o3)o2)c(Cl)c1 the results were IkB signaling -2.7%, p53ts 39C tox -28.8%, p53ts 32C tox -20.1% and Peg3 imprint -32.6%.
For CC1=C(c2ccc(C)c(C)c2)S(=O)(=O)N=C1N1CCC(C(=O)NCCc2ccc(Cl)cc2)CC1 the results were IkB signaling -0.4%, p53ts 39C tox 12.6µM*, p53ts 32C tox inconclusive and Peg3 imprint -2.1%[10.9 µM].
Screening Cc1nc2cc(NC(=O)Nc3nccs3)ccc2n1C returned IkB signaling 0.9%, p53ts 39C tox 7.94µM*, p53ts 32C tox 7.94µM* and Peg3 imprint -75.0%.
For COc1ccc(C(=O)Nc2nnc(-c3ccccc3)o2)cc1OC the results were IkB signaling inconclusive, p53ts 39C tox -25.4%, p53ts 32C tox -9.8% and Peg3 imprint -15.4%.

Screening data: PubChem BioAssay, National Center for Advancing Translational Sciences (NCATS)
